Assay outcomes (PubChem)
SENP7 inh: blocks the human protease SENP7; Q9BQF6; recombinant SENP7, Z-RLRGG-aminoluciferin luminescence, 40 min; inhibition, % at 5 µM; hit rate 1.5% among 330,000;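 active = inhibition above about 50% at the single test dose, limit read from the data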;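 note: plate controls were DMSO with enzyme for no effect and no enzyme buffer wells for full effect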
Target sequence (Q9BQF6 706-1050 limits assumed): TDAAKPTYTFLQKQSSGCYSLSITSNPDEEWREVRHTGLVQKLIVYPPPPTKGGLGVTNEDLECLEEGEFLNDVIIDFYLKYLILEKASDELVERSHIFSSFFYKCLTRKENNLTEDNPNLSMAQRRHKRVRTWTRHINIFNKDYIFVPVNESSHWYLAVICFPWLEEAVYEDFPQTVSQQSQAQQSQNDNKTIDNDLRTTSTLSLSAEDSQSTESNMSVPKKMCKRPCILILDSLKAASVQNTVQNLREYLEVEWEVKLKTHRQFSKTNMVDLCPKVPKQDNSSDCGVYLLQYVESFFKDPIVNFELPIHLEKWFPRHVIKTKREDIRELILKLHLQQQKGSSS
SENP8 block-1: SENP8 (human) protease inhibition. Q96LD8. recombinant SENP8, Nedd8 substrate fluorescence. inhibition, % at 20 µM. AID 602440. hit rate 0.64% among 360,000; in the data active = inhibition mostly above about 40%, no sharp cut-off; inactive = mostly below about 27%
C8 TRAIL sens: sensitizes caspase-8 expressing cells to TRAIL | hit rate 1% among 360,000 | inhibition (viability loss, TRAIL sensitization), % at 10 µM | NB7+C8 cells + TRAIL, ATPlite viability luminescence;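 active = compounds causing at least 50% loss of cell viability in the single-dose screen, relative to plate controls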
SENP8 block-2: SENP8 protease inhibition. purified SENP8, Z-RLRGG-aminoluciferin cleavage, luminescence. Q96LD8. inhibition, % at 10 µM. hit rate 1.2% among 330,000; in the data active = inhibition above about 50%
PPC-1+TRAIL kill: kills PPC-1 cancer cells in the presence of TRAIL. hit rate 0.41% among 220,000. cell killing (% activity), % at 4 µM or 5 µM. PPC-1 cells + TRAIL, ATPLite viability luminescence;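 active = cell killing above 50% in the first pass at 4 µM, then a duplicate retest at 5 µM averaging 50% or more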;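 note: plate controls were cells with TRAIL plus DMSO for no effect and medium-only wells lacking cells for full effect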
SENP6 inh: SENP6 protease inhibition; Q9GZR1; Recombinant SENP6 catalytic domain, aminoluciferin luminescence; inhibition, % at 10 µM; hit rate 1.8% among 330,000;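 active = inhibition above about 50% at the single tested dose, limit read from the data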;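 note: plate controls were DMSO wells with enzyme for no effect and DMSO wells lacking enzyme for full effect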
SENP8 confirm: human SENP8 inhibition, confirmed; AID 488912; inhibition, % at 12.5 µM; shares compounds with SENP7 inh; Recombinant SENP8, Z-RLRGG-aminoluciferin luminescence, 60 min; hit rate 40% among 6,200;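 active = mean inhibition across replicates above about 50%, limit read from the data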
SENP6 confirm: confirmation of human SENP6 protease inhibitors. shares compounds with SENP7 inh. recombinant SENP6, Z-RLRGG-aminoluciferin luminescence. inhibition, % at 12.5 µM. hit rate 58% among 6,200. AID 488915
SENP7 confirm: human SENP7 inhibition, confirmed; shares compounds with SENP7 inh; recombinant SENP7, Z-RLRGG-aminoluciferin luminescence, 40 min; inhibition, % at 12.5 µM; hit rate 69% among 6,200; AID 488917
Casp3 select: caspase-3 inhibition (SENP selectivity assay) | purified caspase-3, Z-DEVD-aminoluciferin luminescence, 60 min | hit rate 60% among 6,200 | shares compounds with SENP7 inh | inhibition, % at 12.5 µM | AID 488918;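 active = mean inhibition above about 50%, limit read from the data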;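 note: plate controls were enzyme with DMSO for no effect and wells without caspase-3 for full effect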
Luc interf: luminescence interference (SENP counter-screen); hit rate 39% among 6,200; inhibition, % at 12.5 µM; Pre-incubated SENP8/Z-RLRGG-aminoluciferin, luciferase luminescence interference; shares compounds with SENP7 inh;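 active = mean inhibition above about 50% when retested at one dose, limit read from the data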;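 note: plate controls were DMSO wells with completed reaction for no effect and substrate without enzyme for full effect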
An asterisk follows results filed as active. Rows were chosen to be rich in hits. Some 3% of all compounds tested hit in one or more screens of this group.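 Rule for the calls, unless noted: active = mean inhibition above about 50% in the one-dose retest (limit read from the data); inactive = the rest.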

How did O=c1c2cccc3c2c(nn1CN1CCOCC1)-c1ccccc1-3 do in these assays?
SENP7 inh: -5; SENP8 block-1: -353; C8 TRAIL sens: -5; SENP8 block-2: -5; PPC-1+TRAIL kill: 7; SENP6 inh: -6

What do the screens show for `O=S1(=O)CC/C(=N/Nc2ccccn2)c2cc(F)ccc21`?
SENP7 inh: 63*; SENP8 block-1: 8; C8 TRAIL sens: -11; SENP8 block-2: -7; PPC-1+TRAIL kill: 12; SENP6 inh: -15; SENP8 confirm: 4; SENP6 confirm: 7; SENP7 confirm: 8; Casp3 select: 4; Luc interf: 2

Results for COc1ccc(/C=C2/CCc3ccccc3C2=O)cc1OC ?
SENP7 inh: 40; SENP8 block-1: -12; C8 TRAIL sens: 15; SENP8 block-2: -2; PPC-1+TRAIL kill: 2; SENP6 inh: 59*; SENP8 confirm: 65*; SENP6 confirm: 63*; SENP7 confirm: 60*; Casp3 select: 28; Luc interf: 43

How did O=C(COC(=O)c1ccc(O)cc1)Nc1ccc2c(c1)OCCO2 do in these assays?
SENP7 inh: -1; SENP8 block-1: 7; C8 TRAIL sens: 5; SENP8 block-2: -10; SENP6 inh: -11

Results for O=C(Nc1ccc(N2CCCCC2)cc1)c1ccc(F)cc1F ?
SENP7 inh: 80*; SENP8 block-1: 7; C8 TRAIL sens: 36; SENP8 block-2: 77*; PPC-1+TRAIL kill: 14; SENP6 inh: 88*; SENP8 confirm: 33; SENP6 confirm: 77*; SENP7 confirm: 88*; Casp3 select: 84*; Luc interf: 14

What do the screens show for `Cc1cccc(NC(=O)c2nc[nH]c2C(=O)NCCCCCNC(=O)OC(C)(C)C)c1`?
SENP7 inh: 6; SENP8 block-1: 8; C8 TRAIL sens: 33; SENP8 block-2: 4; SENP6 inh: 0

How did CC(C)(C)c1ccc(CSc2nc(N)cc(=O)[nH]2)cc1 do in these assays?
SENP7 inh: -3; SENP8 block-1: 23; C8 TRAIL sens: 2; SENP8 block-2: -14; SENP6 inh: 3

How did CCCCSc1ncc(C(=O)OCC)c(N)n1 do in these assays?
SENP7 inh: 22; SENP8 block-1: 12; C8 TRAIL sens: 11; SENP8 block-2: -4; PPC-1+TRAIL kill: 12; SENP6 inh: 24

Results for [O-][n+]1cccc2cccc(O)c21 ?
SENP8 block-1: -3; C8 TRAIL sens: -18

How did COc1ccc(S(=O)(=O)CCC(=O)N2CCN(c3ccc(C(C)=O)cc3)CC2)cc1 do in these assays?
SENP7 inh: 1; SENP8 block-1: -156; C8 TRAIL sens: 7; SENP8 block-2: 2; SENP6 inh: -5

Results for Cc1csc(NC(=O)c2ccoc2C)n1 ?
SENP7 inh: 89*; SENP8 block-1: -19; C8 TRAIL sens: 4; SENP8 block-2: 75*; PPC-1+TRAIL kill: 8; SENP6 inh: 90*; SENP8 confirm: 82*; SENP6 confirm: 82*; SENP7 confirm: 96*; Casp3 select: 93*; Luc interf: 82*

Results for O=C(Cn1cc(SCc2ccc(F)cc2)c2ccccc21)N1CCOCC1 ?
SENP7 inh: 22; SENP8 block-1: 18; C8 TRAIL sens: -5; SENP8 block-2: 16; PPC-1+TRAIL kill: 2; SENP6 inh: 58*; SENP8 confirm: 50*; SENP6 confirm: 48; SENP7 confirm: 79*; Casp3 select: 27; Luc interf: 36
